For assay [1], the system named is Wnt5a (protein binding on small-molecule microarray). The assay is described as follows: Wnt5a binders on small-molecule microarray, primary screen, biophysical, 635/667 nm fluorescence (AID 1142).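 Note: fluorescence read at 667 nm with signal to noise per printed feature.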 The settings on record: 635 nm fluorescence, higher = more signal.
The nature of assay [2]: cell viability in Huh7 cells, primary screen, cytotoxicity control for HCV replication inhibitor project, CellTiter-Glo luminescence, basal, 48 h (AID 1143).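 Note: Huh7 hepatoma cells carrying a hepatitis C replication reporter with no stimulus; test concentration not given here.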 To be noted: Huh7 HCV replicon, higher = more signal, called active from +8 up or from −8 down. (Cellular ATP, detected with luciferase, serves as a proxy for viable cell number.)
A short description of assay [3]: P. aeruginosa biofilm formation inhibitors, primary screen, PAO1 strain, BacTiter-Glo luminescence, LB-PBS (AID 1144). The settings on record: 12 h, higher = more signal.
A short description of assay [4]: CREB reporter modulators without forskolin, primary screen, cell-based, PC12, CRE-LacZ reporter, unstimulated (AID 1145). To be noted: no forskolin, luminescence, 4.5 h, higher = more signal, called active from +8 up or from −8 down.
Assay [5] can be described thus: CREB reporter modulators under forskolin, primary screen, cell-based, PC12, CRE-LacZ reporter, forskolin-stimulated (AID 1146).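 Note: PC12 cells with 6xCRE LacZ reporter stimulated by forskolin 10 µM; beta-galactosidase reporter signal reflecting CREB driven transcription.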 The settings on record: luminescence, 4.5 h, higher = more signal, called active from +8 up or from −8 down.
The target in assay [6] is Streptavidin (Streptomyces avidinii) (UniProt P22629). The assay is described as follows: streptavidin binders on small-molecule microarray, primary screen, artefact control for SMM compound annotation, biophysical, 635/667 nm fluorescence (AID 1147).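 Note: signal reflects streptavidin binding to arrayed compounds as a control protein.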 To be noted: streptavidin binding, higher = more signal.
Chain of Streptavidin (Streptomyces avidinii) (P22629 whole entry, looked up): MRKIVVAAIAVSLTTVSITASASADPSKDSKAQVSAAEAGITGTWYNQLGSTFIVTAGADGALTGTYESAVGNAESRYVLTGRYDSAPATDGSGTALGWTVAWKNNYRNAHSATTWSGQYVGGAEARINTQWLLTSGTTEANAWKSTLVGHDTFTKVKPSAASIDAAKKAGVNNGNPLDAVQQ
A short description of assay [7]: small-molecule binders of probe aInhba, primary screen, biochemical, small-molecule microarray, 635/667 nm fluorescence (AID 1148).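 Note: score merges 667nm spot fluorescence with signal-to-noise for antibody binding to printed compounds.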 The settings on record: higher = more signal.
Assay [8] concerns the target Torsin-1A (Homo sapiens) (UniProt O14656). As to the kind of experiment: torsin A binders from cell lysate, primary screen, small-molecule microarray, wild-type, 635/667 nm (AID 1149). The settings on record: COS7 hTOR1A-WT lysate, 635 nm fluorescence, higher = more signal.
Assay [9] shares this target. As to the kind of experiment: small-molecule binders of mutant TOR1A in lysate, primary screen, cell lysate, small-molecule microarray, COS7 lysate, 635/667 nm fluorescence (AID 1150).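 Note: score pools 667 nm emission and signal to noise measuring lysate protein binding.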 The settings on record: COS7 hTOR1A mutant lysate, 635 nm fluorescence, higher = more signal.
In assay [10] the test system is Sonic hedgehog protein (Shh). As to the kind of experiment: small-molecule binders of Shh protein, primary screen, biochemical, small-molecule microarray, 635/667 nm fluorescence (AID 1151).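 Note: Shh protein binding to compounds spotted on small-molecule microarray slides; score combines spot fluorescence intensity with signal-to-noise across triplicate slides.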 To be noted: small-molecule microarray binding, 635 nm fluorescence; higher = more signal.

Calls of active or inactive are those of the source. Unless noted, the rule behind the calls is not given here.

Chain of Torsin-1A (Homo sapiens) (O14656 whole entry, looked up): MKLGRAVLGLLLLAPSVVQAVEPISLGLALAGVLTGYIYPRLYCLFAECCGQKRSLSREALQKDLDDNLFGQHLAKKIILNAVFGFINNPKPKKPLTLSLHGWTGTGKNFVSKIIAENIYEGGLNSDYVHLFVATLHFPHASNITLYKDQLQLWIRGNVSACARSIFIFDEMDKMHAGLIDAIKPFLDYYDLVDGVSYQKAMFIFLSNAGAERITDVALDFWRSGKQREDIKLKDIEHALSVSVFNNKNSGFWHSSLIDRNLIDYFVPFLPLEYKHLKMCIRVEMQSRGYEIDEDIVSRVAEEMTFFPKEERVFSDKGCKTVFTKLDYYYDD

As for `CCOC(=O)C1=CC[C@@H](c2ccccc2)N(S(=O)(=O)c2ccc(C)cc2)[C@H]1C=C(C)C`, the composite z-score in assay [1] turned out to be 0.367; in [6] it was 1.44; in assay [7], 0.246; in assay [8], 0.258; in [9] it was 1.46; in [10] it was 0.839. Also, the z-score was -4.76 (inactive) in assay [2], 0.514 (inactive) in assay [3], -0.378 (inactive) in [4] and 0.807 (inactive) in assay [5].
For `CCCCC=C[C@@H](NC(=O)CCc1ccccc1)c1ccccc1`, the composite z-score worked out at 0.317 in assay [1]; 1.64 in [6]; 0.128 in assay [7]; 0.677 in assay [8]; 0.701 in assay [9]; 0.0847 in assay [10]. Further, the z-score in [2] is -1.98 (inactive); in assay [3], 0.175 (inactive); in assay [4], -0.951 (inactive); in [5], -0.0104 (inactive).
Take `COc1ccc([Si](C)(C)[C@@H]2[C@@H](CC(=O)N3Cc4ccccc4C[C@H]3CO)O[C@]3(C(=O)N(Cc4cccc(N5CCCCC5=O)c4)c4ccccc43)[C@H]2C)cc1`: the composite z-score amounted to 0.41 in [1]; 0.287 in assay [6]; 0.17 in [7]; 0.652 in assay [8]; 0.101 in assay [9]; 1.76 in [10]. Moreover, the z-score in assay [2] is -3.71 (inactive); in assay [3], 0.723 (inactive); in [4] it was 1.88 (inactive); in [5], -0.136 (inactive).
With `C[N+](C)(C)CCCCCCNC(=O)[C@@H]1C[C@@H]2C(=O)NCC(=O)N2[C@@H]1c1cccc(OCCO)c1`, the composite z-score in assay [1] is 0.338; in [6], -0.357; in [7], -0.0986; in assay [8], 0.335; in [9] it was -0.371; in assay [10] it was 2.16. Further, the z-score in assay [2] was -3.36 (inactive); in [3], -1.82 (inactive); in assay [4], -0.797 (inactive); in assay [5] it was -0.933 (inactive).
Take `CC(C)CN1C(=O)[C@@]2(Cc3ccccc31)c1ccccc1C(=O)N(Cc1ccccc1)[C@H]2c1ccc(CO)cc1`: the composite z-score in assay [1] is -0.631; in [6] it was -0.64; in [7] it was -0.102; in [8] it was -0.971; in [9], -0.359; in assay [10] it was -1.05. For the same compound, the z-score in assay [2] was 0.174 (inactive); in assay [3], -0.221 (inactive); in assay [4] it was -0.295 (inactive); in [5], 0.378 (inactive).
Take `COCCOC(=O)N1C(=O)[C@@]2(c3cc(C#CCC(C(=O)OC)C(=O)OC)ccc31)[C@H](c1ccc(OCCO)cc1)N1[C@H](c3ccccc3)[C@H](c3ccccc3)OC(=O)[C@H]1[C@@H]2C(N)=O`: the composite z-score was 0.0271 in assay [1]; 0.576 in assay [6]; 0.13 in [7]; 0.337 in assay [8]; 1.01 in assay [9]; 0.989 in assay [10]. For the same compound, the z-score was -1.29 (inactive) in [2], 0.719 (inactive) in assay [3], 0.892 (inactive) in [4] and 1.64 (inactive) in assay [5].
Take `Cc1ccc(S[C@]2(C(=O)NCC(C)C)CC(=O)N(C3CCCCC3)[C@@H]2c2ccc(CO)cc2I)cc1`: the composite z-score in assay [1] is 0.249; in assay [6], 0.411; in assay [7], -0.0259; in assay [8], 0.314; in assay [9], 0.289; in assay [10], 0.104. Besides, the z-score was -4.87 (inactive) in assay [2], -0.88 (inactive) in [3], -0.619 (inactive) in [4] and 0.413 (inactive) in [5].
In the case of `CCOC(=O)C[C@H]1[C@H](OC(=O)c2ccccc2-c2ccccc2)[C@@H](NC(=O)c2ccccc2)c2cc(OCCCO)ccc2N1C(=O)Cc1ccc(OC)cc1`, the composite z-score in assay [1] was -0.105; in [6], 0.621; in [7], -0.154; in [8], -0.193; in assay [9], 0.0375; in assay [10], 0.0772. Besides, the z-score is 0.0692 (inactive) in [2], -0.228 (inactive) in [3], 1.58 (inactive) in [4] and 0.0006 (inactive) in assay [5].
As for `[N-]=[N+]=NCc1ccccc1[C@H]1OC(c2ccc(OCCCO)cc2)=N[C@@]1(Cc1ccccc1)C(N)=O`, the composite z-score in assay [1] is 0.765; in assay [6] it was 2.31; in [7], 0.278; in assay [8], 0.217; in [9], 0.65; in assay [10], -1.13. Also, the z-score in assay [2] was -1.18 (inactive); in assay [3], -0.293 (inactive); in [4], 0.479 (inactive); in assay [5] it was -1.43 (inactive).
For the compound `C=C(/C(=C/C[C@@H](OC(=O)c1ccncc1)c1cccc(OCCO)c1)c1cc(C(=O)OC)ccc1OC)C(C)C`, the composite z-score is -0.0958 in assay [1]; 0.179 in [6]; -0.0695 in assay [7]; 0.227 in assay [8]; 0.868 in [9]; 1.64 in [10]. Moreover, the z-score is -1.82 (inactive) in assay [2], -0.634 (inactive) in assay [3], 26.8 (active) in assay [4] and -1.07 (inactive) in assay [5].
In the case of `C[N+](C)(C)CCCCCCNC(=O)[C@@H]1C[C@@H]2C(=O)NCC(=O)N2[C@@H]1c1ccc(O)cc1`, the composite z-score is 0.0508 in assay [1]; 1.44 in assay [6]; -0.0933 in assay [7]; 0.319 in assay [8]; 0.523 in assay [9]; 2.16 in assay [10]. Besides, the z-score in [2] was -0.0464 (inactive); in assay [3], -0.404 (inactive); in assay [4], -0.532 (inactive); in assay [5], -0.828 (inactive).
For `C[C@H]1ON(c2ccccc2)[C@@H](c2ccccc2)[C@@H]1C(=O)N1C(=O)OC[C@@H]1c1ccccc1`, the composite z-score in assay [1] was -0.0367; in [6], 0.116; in assay [7], -0.0403; in [8], 0.151; in [9] it was 0.201; in [10], 0.657. For the same compound, the z-score in [2] was -0.133 (inactive); in assay [3], 0.0377 (inactive); in [4], -0.323 (inactive); in assay [5] it was -0.251 (inactive).
Take `CC(C)C[C@H]1NC(=O)[C@H](C)NC(=O)[C@@]23C(=O)N[C@@H](Cc4ccccc4)C2[C@H](C)[C@@]2(C)O[C@H]2C3/C=C/C/C=C\CNC1=O` (stereo not given in full): the composite z-score in assay [1] was -0.0392; in assay [6], -0.442; in assay [7], -0.176; in assay [8] it was -1.09; in [9], 0.0821; in [10], 0.366. For the same compound, the z-score is 0.288 (inactive) in [2], 0.325 (inactive) in assay [3], 2.03 (inactive) in assay [4] and -0.0505 (inactive) in assay [5].
In the case of `C[C@]12C(=O)N(CCCCCO)[C@@H]3C(=O)N(c4ccc(Cl)cc4)CC=CC31O[C@@H]1/C=C\CCCOC(=O)C12` (stereo not given in full), the composite z-score in assay [1] is -0.937; in assay [6], -1.19; in assay [7] it was -0.179; in assay [8], -2.76; in [9], -1.63; in assay [10], 0.0607. Besides, the z-score was -0.297 (inactive) in assay [2], 1.45 (inactive) in [3], 0.203 (inactive) in assay [4] and -0.416 (inactive) in [5].

These data come from PubChem BioAssay.
